# Assay outcomes (PubChem)
# In the library only some 3.2% were active in any assay of this set; here they are far more common.
# SKN-1 block: C. elegans SKN-1 inhibition; C. elegans VP596 Pgst-4::GFP/RFP ratio, acrylamide-induced, 24 h; inhibition, % at 21.8 µM; hit rate 0.49% among 360,000;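 active = interference check ratio from 0.5 to 1.5 plus GFP to RFP signal ratio inhibition reaching or exceeding a fixed threshold, cut at about 30% in these data, passing the limit was not always enough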
# MEKK2mut PB1 HTS: signal of MEK5 binding to mutant human MEKK2 PB1 domain; bead flow cytometry, Alexa488-MEK5 binding to MEKK2 mutant; percent response, % at 10 µM; hit rate 0.35% among 290,000; in the data active = percent response above about 24%, passing the limit was not always enough
# MEKK2 WT-MEK5: raises or lowers MEK5 binding to wildtype human MEKK2 PB1 domain; Q9Y2U5; bead flow cytometry, Alexa488-MEK5 binding to MEKK2 WT; actives lie on both sides; binding response (% of control), % at 10 µM; hit rate 1.1% among 290,000; AID 1531; in the data active = binding response below about 67% or above about 130%
# MEKK3 PB1 HTS: MEKK3-MEK5 PB1 interaction, increase or decrease; Q99759; bead-based flow cytometry, Alexa488-MEK5 binding to MEKK3; actives lie on both sides; 0 = blocked by unlabeled MEK5, 100 = vehicle; binding response (% of control), % at 10 µM; hit rate 1.4% among 290,000; AID 1529;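 active = binding response more than 3 SD above or below the average of its plate-row segment, actives on both sides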;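 also: Alexa488 bead fluorescence after subtracting the streptavidin-only scavenger bead signal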
# CendR NRP1 mod: alters CendR peptide binding to human NRP-1. O14786. FAM-RPARPAR peptide binding to NRP-1, fluorescence polarization. inhibition, % at 25 µM. hit rate 0.85% among 360,000. AID 602438;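 active = inhibition or corrected inhibition above about 18%, plus a signal ratio from 0.5 to 1.5, limit read from the data, passing the limit was not always enough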
# Target sequence (O14786 whole entry, looked up): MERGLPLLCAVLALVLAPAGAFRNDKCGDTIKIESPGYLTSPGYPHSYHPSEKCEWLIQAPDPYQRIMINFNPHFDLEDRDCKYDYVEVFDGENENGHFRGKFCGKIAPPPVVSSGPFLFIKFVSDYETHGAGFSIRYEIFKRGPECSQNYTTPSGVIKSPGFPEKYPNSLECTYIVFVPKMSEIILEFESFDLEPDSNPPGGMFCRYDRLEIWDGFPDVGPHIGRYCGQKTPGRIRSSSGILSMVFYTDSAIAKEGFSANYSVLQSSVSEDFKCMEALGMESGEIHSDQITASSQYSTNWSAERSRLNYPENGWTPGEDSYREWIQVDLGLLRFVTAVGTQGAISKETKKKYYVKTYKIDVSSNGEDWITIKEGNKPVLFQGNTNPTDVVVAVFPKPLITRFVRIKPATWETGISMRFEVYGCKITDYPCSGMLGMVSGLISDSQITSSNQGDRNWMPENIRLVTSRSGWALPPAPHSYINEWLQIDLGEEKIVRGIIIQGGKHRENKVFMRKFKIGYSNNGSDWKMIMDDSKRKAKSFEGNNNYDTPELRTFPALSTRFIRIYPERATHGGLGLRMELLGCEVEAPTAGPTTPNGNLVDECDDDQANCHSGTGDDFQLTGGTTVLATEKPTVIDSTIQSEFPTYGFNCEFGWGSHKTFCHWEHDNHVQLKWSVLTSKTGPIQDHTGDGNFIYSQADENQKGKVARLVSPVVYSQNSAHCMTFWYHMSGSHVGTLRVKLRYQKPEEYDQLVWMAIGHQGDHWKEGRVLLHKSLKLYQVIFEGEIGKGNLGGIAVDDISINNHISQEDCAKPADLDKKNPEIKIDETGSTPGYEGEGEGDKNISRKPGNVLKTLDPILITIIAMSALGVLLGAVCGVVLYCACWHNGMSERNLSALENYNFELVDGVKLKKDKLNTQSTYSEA
# Starred values were filed as active, the others as inactive; · = not tested or not shown.
SMILES,SKN-1 block,MEKK2mut PB1 HTS,MEKK2 WT-MEK5,MEKK3 PB1 HTS,CendR NRP1 mod
CC(C)C1C(=O)N(Cc2cn(Cc3ccco3)nn2)CCS(=O)(=O)N1Cc1ccc(-c2ccc(F)cc2)cc1 (stereo not drawn),6.7,·,·,·,1.3
CNC[C@H]1Oc2ccc(NC(=O)Nc3ccccc3)cc2CC(=O)N([C@H](C)CO)C[C@H]1C,12.2,·,·,·,-26.1
O=C(CNC(=O)/C=C/c1ccco1)N=Nc1c(O)[nH]c2ccccc12,17.3,6.0,104.0,102.0,-13.9
Cc1cccc2sc(N(CCCN(C)C)C(=O)c3ccc(S(=O)(=O)N4CCc5ccccc5C4)cc3)nc12,-11.8,51.0*,216.0*,108.0,3.2
C=CC[C@@H](CC(=O)NCCO)C(=O)N[C@@H](COC(=O)[C@@H](CC=C)CC(=O)OC(C)(C)C)Cc1c[nH]c2ccccc12,-0.8,·,·,·,9.7
Oc1ccccc1-c1nnc(COc2ccc(Cl)cc2Cl)o1,1.2,0.0,93.0,96.0,-5.6
CN(CC(=O)Nc1ccccc1Br)C(=O)c1ccccc1-c1nc2ccccc2s1,-25.0,1.0,104.0,102.0,-2.4
CC/C(=N\NC(=O)c1c[nH]c2ccccc12)c1cccs1,4.4,1.0,104.0,104.0,29.6*
CCCN(CCC)C(C(=O)Nc1cccc(OC)c1)c1ccccc1 (stereo not drawn),-4.8,1.0,101.0,106.0,2.5
CC(C)c1ccc(OCC(=O)NCc2ccccc2)cc1,-15.8,10.0,102.0,103.0,52.2*
O=S1(=O)N[C@@H](Cc2ccccc2)COc2cc(Br)ccc21,15.1,·,·,·,-8.2
Cc1ccc2c(c1)c1nnc(SCC(=O)N3CCCc4ccccc43)nc1n2CC(=O)O,5.6,-13.0,90.0,97.0,23.7*
CCc1ccccc1NC(=O)c1ccc(CN2CCC(Cc3ccccc3)CC2)cc1,8.7,8.0,112.0,95.0,31.8*
COc1ccc(C2NC(=O)N(CCCC(=O)O)C(C)=C2C(=O)OCc2ccccc2)cc1 (stereo not drawn),·,0.0,100.0,97.0,·
O=C(COC(=O)Cc1n[nH]c(=O)c2ccccc12)Nc1c(Br)cc([N+](=O)[O-])cc1Br,8.0,·,·,·,24.1*
Clc1ccc(-c2nnc(SCc3ccon3)o2)c(Cl)c1,37.4*,2.0,99.0,101.0,-0.3
COc1cccc2c1C(=O)c1c(O)c3c(c(O)c1C2=O)C[C@@](O)(C(=O)CO)C[C@@H]3O[C@H]1C[C@H](N)[C@@H](O)[C@H](C)O1,68.0,11.0,7.0*,99.0,142.1
O=C1NN=C(c2ccc(Cl)cc2)CC1c1c[nH]c2ccccc12 (stereo not drawn),12.4,1.0,97.0,102.0,5.2
CC12CCC(=O)N1C(C(=O)OCC(=O)Nc1ccc(C(F)(F)F)cc1)CS2 (stereo not drawn),1.4,·,·,·,7.8
CCOc1ccc2nc(Cl)c(C3CC(c4ccco4)=NN3S(C)(=O)=O)cc2c1 (stereo not drawn),-6.6,0.0,7.0*,90.0,-14.0
CC(=O)Nc1nnc(SCC(=O)N2CCCc3ccccc32)s1,-3.8,-3.0,96.0,88.0,1.7
O=C(O/N=C1/CCSc2ccccc21)c1ccccc1,-1.2,5.0,102.0,104.0,26.0*
CCc1ccc(S(=O)(=O)/N=C2\C=C(NS(=O)(=O)c3ccccc3)C(=O)c3ccccc32)cc1,-7.6,1.0,98.0,97.0,15.9
O=[N+]([O-])c1ccc(-c2ccc(/C=N/Nc3nc(NCc4ccccc4)nc(N4CCOCC4)n3)o2)cc1,-0.5,5.0,14.0*,99.0,-129.7
Nc1ccc(O)cc1C(=O)OCC(=O)C12CC3CC(CC(C3)C1)C2,44.7*,-11.0,89.0,94.0,-9.3
SMILES,SKN-1 block,MEKK2mut PB1 HTS,MEKK2 WT-MEK5,MEKK3 PB1 HTS,CendR NRP1 mod
CNc1nc(-c2ccc3c(c2)CCN3C(=O)c2ccccc2F)c(C)s1,10.6,-1.0,98.0,102.0,-9.3
Cc1nc(NC(=O)CCc2ccccc2)sc1C,11.4,3.0,110.0,109.0,-3.8
C#CCCOC(=O)N1C2=NC(C(=O)OC)=C(C(=O)OC)[C@@H]3N(C)c4ccccc4[C@]23C[C@H]1CO,7.6,-4.0,94.0,88.0,26.1*
c1ccn2cc(-c3ccc4c(c3)OCCO4)nc2c1,37.7*,-12.0,94.0,98.0,0.1
CCOc1ncccc1C(=O)N=c1sccn1C,4.8,-1.0,103.0,102.0,2.4
O=C(CCCCCN1C(=O)c2ccccc2C1=O)NC1CCCC1,1.8,4.0,103.0,107.0,24.1*
O=C(Nc1ncccc1O)c1ccc(Cl)c(S(=O)(=O)N2CCCC2)c1,7.5,·,·,·,-1.4
Cc1cc(C)cc(OC(=O)c2cccnc2)c1,19.0,7.0,107.0,103.0,-19.6
CC(=O)Nc1cc(F)c2c(c1F)Cc1cc(F)ccc1-2,10.4,·,·,·,24.5*
CC(C)n1c(=O)c2ccccc2n1Cc1cn(-c2ccc(Cl)cc2)nn1,13.3,·,·,·,-6.1
COc1ccc(-c2noc(CN(C(=O)c3ccc4c(c3)OCO4)C(C)C)n2)cc1,-6.6,-8.0,93.0,97.0,27.5*
CCc1nnc(NC(=O)c2sc3nc4c(cc3c2N)CCCCC4)s1,7.7,2.0,106.0,139.0*,-8.0
CCC(C)[C@H](NC(=O)Nc1cccc(Cl)c1)C(=O)O (stereo partly drawn),-14.0,-2.0,98.0,98.0,19.8*
O=C(NCc1ccc(F)cc1)c1cnc(-c2ccccn2)nc1C(F)(F)F,25.9,6.0,112.0,103.0,28.7*
O=C(NCc1ccccc1)C(c1ccco1)N(C(=O)c1cnccn1)c1ccc(F)cc1 (stereo not drawn),13.3,·,·,·,0.3
CCCc1nc2cc(C)c(Br)c(C)n2c1Cc1ccsc1,-0.7,·,·,·,4.7
CC1(c2ccc(Cl)cc2)NC(=O)N(CN2CCOCC2)C1=O (stereo not drawn),37.3*,5.0,103.0,102.0,5.5
CCOC(=O)C1C(=O)NC(C(=O)OCC)(C(=O)OCC)C1CC (stereo not drawn),21.9,·,·,·,-15.3
O=C1C(Cl)=C(Nc2ccccc2)C(=O)c2ccccc21,7.2,0.0,97.0,98.0,17.8
C[C@H](CO)N1C[C@H](C)[C@@H](CN(C)S(=O)(=O)c2ccccc2C#N)OCc2cn(nn2)CCCC1=O,-9.3,·,·,·,7.9
COC(=O)c1c(C)nc(C)c(C(=O)OC)c1-c1cccs1,-3.5,64.0*,93.0,87.0,6.9
CC1(c2ccc(Cl)cc2)NC(=O)N(CC(=O)Nc2ccc3c(c2)OCO3)C1=O (stereo not drawn),13.1,·,·,·,35.2*
Cc1ccc(NC(=O)CN2C(=O)NC(C)(c3ccc4c(c3)OCO4)C2=O)cc1 (stereo not drawn),4.6,·,·,·,-8.5
S=C(Nc1ccccc1Oc1ccccc1)Nc1cccc(Cl)c1Cl,-1.2,3.0,100.0,97.0,28.2*
COc1ccc(C(=O)OCC(=O)N2CCN(S(=O)(=O)c3ccc(C)cc3)CC2)cc1[N+](=O)[O-],-8.5,·,·,·,26.2*
Cc1ccc(S(=O)(=O)N2[C@@H](c3ccc(Cl)cc3)C(C(=O)OC(C)(C)C)=CC[C@H]2c2ccc(Cl)c(Cl)c2)cc1,5.6,·,·,·,29.8*
